In PubChem BioAssay AID651780 (The Scripps Research Institute Molecular Screening Center, 2012):
Among all 2,400 compounds or so, about 1,800 (75%) were called active. No stated cut-off is given here; in the data, active means inhibition above about 22%; inactive means the rest. So high a share suggests a set chosen from earlier hits. Not all results are given here.

Assay: calcium response inhibition in counter-screen line – cell-based, fluorescence, counter-screen for hTAAR1 antagonist project (AID 651780);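 further: CHO-Ga16 host cells stimulated with ATP at an EC80 level; 0% = agonist EC80 plus vehicle and 100% = vehicle without agonist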
Settings: counterscreen cell line, antagonist mode, at 3 µM, active compounds read high

SMILES | inhibition
O=C(COC(=O)c1c2c(nc3ccccc13)CCCC2)c1ccc(Br)s1 | 20.1% (inactive)
NNC(=O)CNC(c1ccccc1)c1cc(Cl)ccc1NC(=O)c1ccccc1 (stereo not given) | 22.9% (active)
Cc1ccc(-n2c(C)cc(/C=N\NC(=O)CC(=O)NC(C)C)c2C)cc1 | 7.15% (inactive)
Cc1ccc(SCc2c(C(=O)N/N=C/c3cccnc3)nnn2-c2nonc2N)cc1 | 38.4% (active)
COc1ccc(C2=NOC(Cn3nc(C(=O)NCc4ccc5c(c4)OCO5)cc3-c3ccccc3)C2)cc1 (stereo not given) | 34.1% (active)
CC/C(=N/Nc1ccccc1)c1cnnc(SC)n1 | 16.8% (inactive)
CCCCNc1c(-c2cccc(Sc3ccc(OC)cc3)c2)nc2ccccn12 | 42.4% (active)
CCOC(=O)C1=C(NC(=S)NC(=O)c2ccccc2)c2ccccc2CC1(C)C | 24.8% (active)
C[C@H](O)[C@@H]1C(=O)N2CCc3c([nH]c4c(-c5ccc6c(c5)OCO6)cccc34)[C@@H]2C[C@@H]1N(C)C(=O)c1ccco1 | 35.2% (active)
COc1ccc(-c2cc(C(=O)N(C)Cc3ccccc3)c3ccccc3n2)cc1 | 27.7% (active)
Cc1ccc2cccc(OCCCOc3ccccc3CO)c2n1 | 20.3% (inactive)
CCN1CCc2c(C#N)c(NCc3ccccc3)nc(NCCO)c2C1 | 5.04% (inactive)
Nc1nonc1-n1nnc(C(=O)N/N=C/c2c[nH]c3ccccc23)c1-c1ccccc1 | 29.3% (active)
COc1ccc(-c2nn(-c3ccccc3)cc2C(=O)Nc2nccs2)cc1OC | 24.8% (active)
CC(=O)N1CCN(C(=O)c2cc(-c3ccc(Cl)s3)nc3ccccc23)CC1 | 26.1% (active)
C=CCc1cc(S(=O)(=O)c2ccc(O)c(CC=C)c2)ccc1O | 18.2% (inactive)
O=C(NCCN1CCOCC1)c1ccccc1N1C(=O)[C@@H]2Cc3c([nH]c4ccccc34)C(c3cccc(Cl)c3)N2C1=O (stereo not given in full) | 26.3% (active)
COC(=O)[C@@]1(Sc2ccc(C)cc2)CC(=O)N(c2cccc(SC)c2)[C@@H]1c1ccccc1 | 21.8% (active)
CC(C)(C)OC(=O)NCCCCCNC(=O)c1nc[nH]c1C(=O)NCc1ccccc1 | 22% (active)
O=C(NCCN1CCOCC1)c1ccc(/C=C2\Sc3ccccc3N(Cc3ccc(F)cc3)C2=O)cc1 | 35.2% (active)
Cc1nn(-c2ccccc2)c(C)c1NC(=O)COC(=O)c1cc(Cl)ccc1O | 32.8% (active)
C/C(=N\Nc1ncc(Cl)cc1Cl)c1ccc(S(=O)(=O)NCc2ccco2)cc1 | 28.7% (active)

SMILES | inhibition
COc1ccc(C(=O)Nc2ccccc2C(=O)N/N=C/c2ccc(O)c(OC)c2)cc1 | 38.3% (active)
CCN=C1SC(CC(=O)Nc2ccc(C)cc2)C(=O)N1CC (stereo not given) | 29.4% (active)
CC(=O)OCCN(CCCn1c(-c2ccncc2)nc2ccccc21)c1nc(-c2ccc(C)cc2)cs1 | 24.1% (active)
Fc1ccc(/C=N/Nc2nc(-c3cccnc3)nc3ccccc23)cc1 | 25.1% (active)
O=c1[nH]c(CSc2ncc(-c3ccc(F)cc3)n2Cc2ccco2)nc2ccccc12 | 29.8% (active)
Cc1nc(N2CCN(c3ccccn3)CC2)c2c(C)c(C(=O)Nc3ccc(F)cc3)sc2n1 | 36.4% (active)
COC(=O)Cc1nnn2c1[C@H](C)[C@H](c1ccccc1[N+](=O)[O-])OCC2 | 5.35% (inactive)
COc1ccc(CN(C)C(=O)c2cc(-c3ccc(C)cc3C)nc3ccccc23)c(OC)c1OC | 28% (active)
COc1ccc(/C=C/C(=O)Nc2ccc(C34CC5CC(CC(O)(C5)C3)C4)cc2)cc1OC | 37% (active)
Cn1c2ccccc2c(=O)c2c(=O)n(Cc3ccco3)c(COc3ccccc3)nc21 | 21.8% (active)
Cc1cc(Br)ccc1NC(=O)c1cnc(N2CCN(c3ccccn3)CC2)c2ccccc12 | 38.4% (active)
COc1ccc(NC(=O)c2cc(-c3ccc(C)o3)nc3ccccc23)cc1 | 36.1% (active)
COc1ccc(CCNC(=O)c2ccc(CS(=O)(=O)c3ccc(Br)cc3)o2)cc1OC | 35% (active)
CCOc1ccc(N2CC(C(=O)N/N=C/c3sccc3C)CC2=O)cc1 (stereo not given) | 10.5% (inactive)
COc1ccc(Cl)cc1NC(=O)CCS(=O)(=O)c1cc2c(cc1C)NC(=O)CO2 | 23.5% (active)
O=C(COC(=O)c1ccccc1SCC(=O)N1CCCC1)Nc1ccccc1OC(F)F | 27.2% (active)
O=C1c2ccccc2C(=O)N1CCC#Cc1ccc2cc(C3(O)CCCCC3)oc(=O)c2c1 | 44% (active)
Cc1ccc(C)c(N2CCN(C(=O)CCCCCn3c(=S)[nH]c4ccc(N5CCOCC5)cc4c3=O)CC2)c1 | 44.4% (active)
OC(c1ccccc1)(c1ccccc1)C1CCN(CCCOc2ccc(-c3ccsc3)cc2)CC1 | 40.2% (active)
Cc1cccc(NC(=O)c2ccc(COc3ccccc3[N+](=O)[O-])o2)n1 | 15.8% (inactive)
O=S1(=O)c2c(cccc2N2CCCCC2)O[C@H](COCc2ccccc2)CN1C1CC1 | 32.5% (active)
O=C(NCCN1C(=O)S/C(=C\c2cccnc2)C1=O)c1ccc(S(=O)(=O)N2CCCC2)cc1 | 13% (inactive)

SMILES | inhibition
Cc1ccc2c(c1)N(CC(=O)NCCc1ccc(Cl)cc1)C(=O)c1cccnc1O2 | 22.1% (active)
Oc1ccc(/C=N/Nc2nc(-c3ccccc3F)nc3ccccc23)c(O)c1 | 38.2% (active)
CCc1ccc2c(c1)NC(=O)C2(C)Cc1ccc(OC(F)(F)F)cc1 (stereo not given) | 4.79% (inactive)
Cc1onc(-c2c(F)cccc2Cl)c1C(=O)Nc1cccc(S(=O)(=O)N2CCCCC2)c1 | 19.7% (inactive)
CN(c1ccccc1)S(=O)(=O)c1cc(C(=O)Nc2nc3ccccc3[nH]2)ccc1Cl | 39.7% (active)
COc1ccc(-c2cc(C(=O)N(C)Cc3ccc(OC)c(OC)c3OC)c3ccccc3n2)cc1OC | 30.9% (active)
COc1ccc(CC(=O)Nc2c(C(N)=O)oc3ccccc23)cc1 | 22.3% (active)
COC(=O)c1sccc1NC(=O)c1cc(OC)c(OC)c(OC)c1 | 21.3% (inactive)
COc1cc(SC#N)ccc1N=Cc1c(C)[nH]n(-c2ccc(C)cc2)c1=O | 87.2% (active)
COc1cc(/C=C2/C(=O)ON=C2C)ccc1OCc1ccccc1F | 57.1% (active)
O=C(OCC(=O)N(CCc1ccccc1)Cc1ccccc1)c1ccccc1[N+](=O)[O-] | 33.2% (active)
CSc1ncnc2c1ncn2CC(=O)C1CCC2C3CCC4=CC(=O)CCC4(C)C3CCC12C (stereo not given) | 49.7% (active)
O=C(Nc1ccccc1-c1nnn(CC(=O)N2CCN(c3ccccc3)CC2)n1)c1cccs1 | 36.9% (active)
Cc1cc(C(C)(C)C)oc1C(=O)N(CC(=O)NC1CCCC1)Cc1ccc(Cl)cc1 | 36% (active)
N#Cc1cccc(NC(=O)COC(=O)c2ccccc2C(=O)c2ccc(Cl)c([N+](=O)[O-])c2)c1 | 36.1% (active)
C=CCn1c(SCc2cccc(F)c2)nc2cc(C(=O)N3CCC(C(N)=O)CC3)ccc2c1=O | 25.6% (active)
COc1ccc(C(=O)Nc2cccc(NC(=O)c3ccc(OC)cc3OC)n2)c(OC)c1 | 22.6% (active)
O=C(N/N=C/c1ccc(OC(=O)c2ccccc2Cl)cc1)c1ccc(O)cc1 | 36.3% (active)
COc1ccc(-c2cc(C(=O)N(C)CC(=O)Nc3ccccc3Cl)c3ccccc3n2)cc1OC | 27.4% (active)
Cc1ccc(NC(=O)c2ccc(CSc3ncnc4nc[nH]c34)cc2)c(C)c1 | 17.2% (inactive)
C=CCC[C@H](Cc1ccc(F)cc1)C(=O)OC[C@H](C)NC(=O)[C@H](CC=C)CC(=O)N(CCO)Cc1ccccc1 | 27.6% (active)
CSc1nc(-c2ccccc2)nc(C(Cl)Cl)n1 | -4.34% (inactive)

SMILES | inhibition
Clc1ccc(Nc2ncnc3c2nnn3Cc2ccccc2)cc1 | 9.4% (inactive)
COc1ccc(-c2cc(C(=O)Nc3ccccc3O)c3ccccc3n2)cc1 | 32.2% (active)
CCC(=O)Oc1cccc(C(=O)Nc2ccc(-c3nnc(-c4ccco4)o3)cc2)c1 | 26.1% (active)
CCOc1ccc(NC(=O)N2CC=C(n3c(=O)[nH]c4ccccc43)CC2)cc1 | 19.3% (inactive)
COc1ccc(NC(=O)C2CCCN(S(=O)(=O)c3cccc4cccnc34)C2)cc1OC (stereo not given) | 29.3% (active)
CSCCC(NC(=O)COc1ccccc1)C(=O)OCC(=O)c1cc2ccccc2o1 (stereo not given) | 24.2% (active)
COc1ccc(S(=O)(=O)N2CCCC(C(=O)Nc3ccc(NC(=O)c4ccccn4)cc3)C2)cc1 (stereo not given) | 29.2% (active)
O=C(CCc1ccccc1)Nc1cccc(-c2nnc(-c3ccco3)o2)c1 | 25.8% (active)
CCOc1cc(/C=N/NC(=O)c2cc(-c3ccccc3)nc3ccccc23)ccc1O | 19% (inactive)
COC(=O)Cc1nnn2c1[C@H](C)[C@H](c1ccccc1Br)OCC2 | 0.66% (inactive)
O=C(Oc1ccc(-c2nnco2)cc1)c1ccc(F)c(S(=O)(=O)N2CCOCC2)c1 | 32.8% (active)
COC(=O)C1=C(C)N(Cc2ccc(F)cc2)C(=S)NC1c1cccc(Cl)c1 (stereo not given) | 23.3% (active)
COc1cc2ccccc2cc1C(=O)Nc1ccc(NC(=O)c2cccs2)cc1 | 27.7% (active)
CSCCC(NC(=O)COc1ccccc1)C(=O)OCCOc1ccc(Br)cc1 (stereo not given) | 21.9% (active)
Cc1ccccc1NC(=O)Cc1nc(COC(=O)C(C)(C)Oc2ccc(Cl)cc2)cs1 | 33.4% (active)
COc1cc(OC)cc(C(=O)OCC(=O)Nc2sccc2C(N)=O)c1 | 27.8% (active)
CCOC(=O)C1C(c2ccc(OC)c(OC)c2)c2c([nH][nH]c2=O)CC1(C)O (stereo not given) | 25.2% (active)
C=CCC[C@@H](Cc1ccc(F)cc1)C(=O)O[C@H](CNC(=O)[C@H](CC=C)CC(=O)N(CCO)Cc1ccccc1)c1ccccc1 | 39.2% (active)
C[C@H](NC(=O)c1nc[nH]c1C(=O)NCC(=O)OC(C)(C)C)C(=O)OCc1ccccc1 | 23.6% (active)
